The record followed here is PubChem BioAssay (Tox21).

Results filed as inconclusive are left out. The source made the active and inactive calls. The call rests on the fitted dose curve; in most records, active means well fitted cell-killing curve with a large enough effect in the repeat runs; inconclusive means weak or mixed curves, or effect the other way; inactive means flat fitted curve, though single readings scatter.
On the % scale 0 is the no-effect control and ±100 the full control effect; potency means the concentration at half of the fitted maximal effect.

The experiment can be described thus: qHTS RealTime-Glo MT Cell Viability Assay in HEK293 cells - 32 hour (AID 1224868). Further: nearly all actives have a fitted effect of over 50% in size. On activity change, negative = cytotoxic: top concentration of the series differs between compounds. Particulars: RealTime-Glo luminescence; series mostly up to 76.8 µM; activity change, negative = cytotoxic: at the top concentration. An excerpt:
National Center for Advancing Translational Sciences [NCATS]
NIH Chemical Genomics Center [NCGC]
U.S. Environmental Protection Agency [EPA]
National Institutes of Environmental Health Sciences [NIEHS]
National Toxicology Program [NTP]
U.S. Food and Drug Administration [FDA]
Measure of cell viability is critical in the cell-base assay. Analysis of cell viability is necessary for the characterization of cell responses to cytotoxic drugs and environmental stress. A RealTime-Glo MT Cell Viability Assay to monitor cell viability in real time of continues cell culture during 40 hours of compound treatment was used to screen Tox21 10K library compounds in Hek293 cells. The RealTime-Glo MT Cell Viability Assay is a nonlytic, homogeneous, bioluminescent method to measure cell viability in real time using a simple, plate-based method. The assay involves adding NanoLuc luciferase and a cell-permeant prosubstrate to cells in culture. Viable cells reduce the proprietary prosubstrate to generate a substrate for NanoLuc luciferase. This substrate diffuses from cells into the surrounding culture medium, where it is rapidly used by the NanoLuc Enzyme to produce a luminescent signal. The signal correlates with the number of viable cells, making the assay well suited for cytotoxicity studies.
Tox21 Assay Protocol Summary:
The mixture of Hek293 cell suspension and reagents were dispensed at 600cells/6 ul/well in 1536-well tissue culture treated black solid bottom plates using a Multidrop dispenser. After the assay plates were incubated at a 37 C/5% CO2 incubator for 5 hours, 23 nL of compounds dissolved in DMSO, positive and negative controls was transferred to the assay plate by a pintool work station. The plates were incubated at 37 C for 40 hours. The luminescence intensity were measured at 0h, 8h, 16h, 24h, 32h and 40h time points using ViewLux plate reader during compound treatment.
In general terms: Quantitative high-throughput screening tests each substance at several concentrations.
As to `C[C@H](CS)C(=O)N1CCC[C@H]1C(=O)O`, the “activity change, negative = cytotoxic” value was 11.8% [at 35.3 µM] (inactive).
On the same count and under the same terms, the same measure for `CCOC(=O)Oc1ccc(CCNC(=O)[C@H](CCSC)NC(C)=O)cc1OC(=O)OCC`: 7.75% [at 35.3 µM] (inactive).
Same read-out and setting: the figure for `O=[N+]([O-])c1ccc2ncccc2c1` is -0.0364% (inactive); for `Nc1ccc(NC(=O)c2ccc(N)cc2)cc1` it is -14.1% (inactive).
Consider `CNS(=O)(=O)c1cc(C(=O)N2CCC(CCN3C4CCC3CC(n3c(C)nc5ccccc53)C4)(c3cccc(F)c3)CC2)c(Cl)cc1F` (stereo not given), for which the Potency is 5.49 µM (active).
For `CCN(CC)CCOc1ccccc1C(=O)CCc1ccccc1`, the Potency was 12 µM (active).
`C=CC(=O)NC(C)C`: the “activity change, negative = cytotoxic” value was 9.71% (inactive).
For `O=C(/C=C/c1ccc([N+](=O)[O-])cc1)c1ccccc1`, the Potency was 24.6 µM (active).
Turning to `O=C(O)CCC(=O)c1ccc(-c2ccccc2)cc1`, the “activity change, negative = cytotoxic” value is -0.5% [at 35.3 µM] (inactive).
Still for that read-out and setting: the figure for `NC(=O)CCCCC(N)=O` is 1.57% (inactive).
On the same count and under the same terms, the same measure for `C/C(C=O)=C\c1ccccc1`: 2.99% (inactive).
With `CC(C)c1ccc(C#N)cc1`, the Potency is 15.5 µM (active).
Take `CO[C@@H]1[C@@H](OC)[C@H](C)[C@@](O)(CC(=O)O)O[C@H]1[C@H](C)[C@H]1O[C@@]2(CC[C@@](C)([C@H]3CC[C@@](C)([C@@H]4O[C@@H]([C@H]5O[C@](C)(O)[C@H](C)C[C@@H]5C)C[C@@H]4OC4C[C@H](OC)[C@@H](OC)[C@H](C)O4)O3)O2)C[C@H](O)[C@H]1C` (stereo not given in full): the Potency was 3.01 µM (active).
Take `CC(C)C(=O)OCCOc1ccccc1`: the “activity change, negative = cytotoxic” value is 2.15% (inactive).
In the case of `CCOC(=O)c1c(N)sc2c1CCN(Cc1ccccc1)C2`, the Potency is 21.3 µM (active).
For `O=c1[nH][nH]c(=O)c2cc([N+](=O)[O-])ccc12`, the “activity change, negative = cytotoxic” value was -14.6% (inactive).
On to `Nc1nc(-c2ccc([N+](=O)[O-])cc2)cs1`, for which the “activity change, negative = cytotoxic” value is -13.7% (inactive).
On the same count and under the same terms, the figure for `C=C(C)C(=O)OCCC(F)(F)C(F)(F)C(F)(F)C(F)(F)C(F)(F)C(F)(F)F` is 0.264% (inactive); for `CC(CO)(CO)C(=O)O` it is 0.0983% (inactive).
Consider `CCCCCCCC(=O)OCCCCCC`, for which the Potency is 3.47 µM (active).
`CCCCCCCC/C=C\CCCCCCCC(=O)OCCO`: the “activity change, negative = cytotoxic” value is -0.399% (inactive).
With `Oc1cccc2[nH]ccc12`, the “activity change, negative = cytotoxic” value is 13.9% [at 35.3 µM] (inactive).
As for `CC1=CC[C@@H]2C[C@H]1C2(C)C`, the activity change, negative = cytotoxic was 2.23% [at 15.8 µM] (inactive).
Same read-out and setting: the figure for `CC(C)N=C=NC(C)C` is 0.828% (inactive); for `C=C(C)c1ccccc1` it is 4.69% (inactive).
Same read-out and setting: the figure for `CCC(CO)(CO)CO` is 1.47% (inactive); for `Cc1oc(=O)oc1COC(=O)[C@@H]1N2C(=O)[C@@H](NC(=O)[C@H](N)c3ccccc3)[C@H]2SC1(C)C` it is 7.51% [at 35.3 µM] (inactive).
On the same count and under the same terms, the same measure for `O=c1[nH]c2cc(C(F)(F)F)c(N3CCOCC3)cc2n(CP(=O)(O)O)c1=O`: 4.7% [at 35.3 µM] (inactive); for `O=NN(CCCl)C(=O)NCCCl`: 5.58% [at 35.3 µM] (inactive); for `CCCCCCC(O)CCOC(C)=O` (stereo not given): 0.947% [at 200 µM] (inactive).
Regarding `O[C@@H](CNC[C@H](O)[C@H]1CCc2cc(F)ccc2O1)[C@@H]1CCc2cc(F)ccc2O1`, the Potency was 19 µM (active).
On to `CS(=O)(=O)c1ccc([C@@H](C[C@H]2CCC(=O)C2)C(=O)Nc2cnccn2)cc1Cl`, for which the “activity change, negative = cytotoxic” value is -2% (inactive).
On to `Cc1ccc(Cl)cc1N`, for which the “activity change, negative = cytotoxic” value was 5.51% (inactive).
On the same count and under the same terms, the figure for `CC(=O)OCCC1CCCCC1` is 5.19% (inactive); for `O=C(O)c1ccc(O)cc1O` it is -1.92% (inactive).
For the molecule `CC(O)Cn1cnc2c1c(=O)n(C)c(=O)n2C` (stereo not given), the “activity change, negative = cytotoxic” value is 5.83% [at 35.3 µM] (inactive).
`CCN(CC)c1cccc(O)c1`: the “activity change, negative = cytotoxic” value is 3.77% (inactive).
For `O=C1OC[C@H](Cc2cccc(O)c2)[C@H]1Cc1cccc(O)c1`, the “activity change, negative = cytotoxic” value is -17.3% [at 35.3 µM] (inactive).
With `CC(C(=O)O)c1ccc(C(=O)c2cccs2)cc1` (stereo not given), the “activity change, negative = cytotoxic” value was -0.769% [at 35.3 µM] (inactive).
Turning to `O=[N+]([O-])C1(Br)COCOC1`, the Potency is 34.7 µM (active).
